Out of some 310,000 compounds screened, about 14,000 (4.5%) showed an effect of 50% or more. Effects have a minus sign here. The list comes from a sample in which strong results are over-represented; it also holds similar structures and randomly drawn compounds.
Biological target: human ether-à-go-go-related gene (hERG) potassium channel (human, UniProt Q12809)
Test: primary screen, population patch clamp on CHO cells stably expressing hERG; higher = less effect of the substance
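Also: peak tail current of the secondary pulse compared with the same well before compound.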

human ether-à-go-go-related gene (hERG) potassium channel, sequence (Q12809 whole entry, looked up): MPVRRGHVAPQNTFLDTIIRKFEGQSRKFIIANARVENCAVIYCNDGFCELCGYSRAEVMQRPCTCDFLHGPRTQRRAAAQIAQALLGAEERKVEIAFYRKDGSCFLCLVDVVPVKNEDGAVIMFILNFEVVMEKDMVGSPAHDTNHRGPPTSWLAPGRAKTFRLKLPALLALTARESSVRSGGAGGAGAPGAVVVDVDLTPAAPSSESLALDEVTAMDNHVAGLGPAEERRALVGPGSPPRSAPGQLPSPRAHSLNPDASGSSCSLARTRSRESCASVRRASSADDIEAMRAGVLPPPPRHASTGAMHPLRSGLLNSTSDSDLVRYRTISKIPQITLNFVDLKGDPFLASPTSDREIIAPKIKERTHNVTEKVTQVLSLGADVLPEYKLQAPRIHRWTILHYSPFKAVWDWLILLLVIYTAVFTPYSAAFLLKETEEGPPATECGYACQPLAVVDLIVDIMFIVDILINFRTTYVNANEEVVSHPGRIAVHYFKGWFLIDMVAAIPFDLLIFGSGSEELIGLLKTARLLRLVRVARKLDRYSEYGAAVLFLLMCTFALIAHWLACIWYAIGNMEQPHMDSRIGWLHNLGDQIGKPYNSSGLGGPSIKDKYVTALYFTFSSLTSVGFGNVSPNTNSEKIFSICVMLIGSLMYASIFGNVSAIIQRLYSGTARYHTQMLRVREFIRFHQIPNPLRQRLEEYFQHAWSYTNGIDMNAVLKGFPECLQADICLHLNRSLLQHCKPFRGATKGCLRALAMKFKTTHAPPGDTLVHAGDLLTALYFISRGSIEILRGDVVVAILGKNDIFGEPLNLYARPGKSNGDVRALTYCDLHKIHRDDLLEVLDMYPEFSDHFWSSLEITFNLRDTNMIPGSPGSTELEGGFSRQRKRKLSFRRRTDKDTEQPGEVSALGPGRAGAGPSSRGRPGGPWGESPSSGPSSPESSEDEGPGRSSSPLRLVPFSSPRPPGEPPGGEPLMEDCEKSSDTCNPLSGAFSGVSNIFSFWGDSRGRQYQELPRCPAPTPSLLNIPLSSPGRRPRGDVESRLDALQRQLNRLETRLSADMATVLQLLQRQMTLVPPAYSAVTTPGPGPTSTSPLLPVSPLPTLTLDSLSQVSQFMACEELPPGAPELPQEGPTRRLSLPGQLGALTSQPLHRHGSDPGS

SMILES | hERG current change (%, negative = inhibition) at 10uM
COc1ccc(-n2nc3c(c2NC(=O)c2ccc(Br)o2)CS(=O)(=O)C3)cc1 | -16.4%
Cc1ccc(S(=O)(=O)Nc2c(C)n(C)n(-c3ccccc3)c2=O)cc1 | 9.73%
CCOC(=O)C1CCN(S(=O)(=O)c2cc3c(cc2C)NC(=O)CO3)CC1 | -54.9%
COc1ccc(CC(=O)Oc2ccc(C)cc2Br)cc1OC | 3.25%
CCOC(=O)C1(CCc2ccccc2)CCN(Cc2ccco2)CC1 | -76.5%
COc1ccc(C(=O)NCc2ncccc2C)cc1OC1CCN(C(C)=O)CC1 | 9.32%
O=C(NC1CCN(C(=O)Nc2cccc(Cl)c2)CC1)c1ccccc1 | 1.02%
Cc1cc2c(c(=O)n1CCN(C)C)C(c1ccc(Br)cc1)C(C#N)=C(N)O2 (stereo not shown) | -58.5%
Cc1cc(C)n2nc(C(=O)Nc3cccc(S(=O)(=O)N(C)c4ccccc4)c3)nc2n1 | -68.3%
Cl.OCCN(Cc1ccccc1)CC(O)COc1ccc(-c2ccccc2)cc1 (stereo not shown) | -28.3%
Nc1ccc(Oc2ccc(Br)cc2)cc1 | -4.61%
CCOC(=O)N1CCN(C(=O)c2ccc(C)c(S(=O)(=O)N3CCCCC3)c2)CC1 | -46%
Oc1ccc(/C=N/NC(=S)Nc2cccnc2)c(O)c1 | 17.5%
CC(C)=CCN1CCN(Cc2ccc(C#CC(C)(C)O)s2)CC1CCO (stereo not shown) | -1.88%
O=C(Nc1ccc(Cl)cc1Cl)N1CCN(c2ncccn2)CC1 | -21.1%
CCOc1ccc2[nH]c3c(N4CCC5(CC4)OCCO5)ncnc3c2c1 | 5.84%
COc1ccccc1COCC(O)CN1CCCCC1CO.O=C(O)C(=O)O (stereo not shown) | 18.6%
COc1cc2c(cc1OC)CN(CCC(=O)c1ccc(Br)cc1)CC2 | -66.9%
COc1ccc(OC)c(/C=N/NC(=O)c2cc[n+](CC(=O)c3ccccc3)cc2)c1.[Br-] | -5.33%
COc1ccc(NC(=S)N(CCCN2CCOCC2)Cc2ccco2)cc1 | -7.89%

SMILES | hERG current change (%, negative = inhibition) at 10uM
Cc1oc(-c2cccc(Cl)c2)nc1CN(C)C1CCOC1 (stereo not shown) | 0.385%
COC(=O)CC1SCCNC1=O (stereo not shown) | 9.08%
CCCS(=O)(=O)c1c(S(=O)(=O)CCC)c2ccccn2c1C(=O)OC | -7.5%
Cc1cc(C)nc(-n2nc(C)cc2NC(=O)CN2CCCC(C)C2)n1 (stereo not shown) | -56%
Cc1ccccc1C(=O)c1cccn1CC(=O)NCCC1=CCCCC1 | 20.5%
C/C(Cn1nnc2ccccc21)=N\OC(=O)c1cc(F)c(F)cc1Cl | -80.5%
CCC(c1nnnn1Cc1ccco1)N1CCN(C(=O)c2ccco2)CC1.Cl (stereo not shown) | -20.6%
CS(=O)(=O)N(CC(=O)NCc1cccnc1)C1CCCCC1 | 5.98%
O=C(O)c1cc(O)ccc1NC(=O)C1CCCO1 (stereo not shown) | -0.924%
CNc1ccc(Oc2c(F)c(F)nc(F)c2F)cc1 | -0.34%
O=C(c1cc(-c2ccncc2)nc2ccccc12)N1CCC2(CC1)OCCO2 | -25.9%
CC(C)CCN1CCN(Cc2ccon2)CC1CCO (stereo not shown) | 4.53%
O=C(COC(=O)C1CCN(S(=O)(=O)c2cccs2)CC1)NCc1ccc(F)cc1 | -49.7%
CCCCCCNCc1ccc(Br)cc1.Cl | -61.7%
CCCC(c1nnnn1Cc1ccccc1)N1CCC(C(N)=O)CC1.Cl (stereo not shown) | -3.44%
Fc1ccc(CNC(=S)Nc2ccc(OC(F)F)cc2)cc1 | -20.6%
Cc1cccc(C(=O)N2CCC(c3nc4ccccc4s3)CC2)c1 | -33.7%
Cc1ccccc1C(=O)Nc1ccccc1N1CCN(C(=O)c2ccccc2)CC1 | -74%
Cc1nnc2c(SC(C)C)nc3ccccc3n12 | -77.2%
COC(=O)c1ccccc1S(=O)(=O)Nc1ccc(OC)nc1 | -0.17%

SMILES | hERG current change (%, negative = inhibition) at 10uM
CN(Cc1ccc(F)cc1Cl)S(=O)(=O)c1cccs1 | -62%
Cc1ccc(NC(=O)C(C)OC(=O)CCNS(=O)(=O)c2ccc(C)cc2)cc1 (stereo not shown) | -16.5%
O=C(CC1(O)C(=O)N(CN2CCOCC2)c2ccccc21)c1ccccc1 (stereo not shown) | -70.4%
C=CCn1c(SCC(=O)NC(=O)NC2CCCC2)nnc1C1CCCCC1 | 3.7%
CC(=O)Nc1ccc(S(=O)(=O)N2CCN(C(=O)C3COc4ccccc4O3)CC2)cc1 (stereo not shown) | -7.33%
CCOC(=O)C1CCCN(C(=S)Nc2cccc(Cl)c2)C1 (stereo not shown) | -5.74%
COc1ccc(Br)cc1CN1CCN(CCO)CC1 | -0.9%
CNC(=O)c1cc2cc(Br)ccc2s1 | 10.1%
Cc1ccc(S(=O)(=O)NCC2CCC(C(=O)NCCCN3CCOCC3)CC2)cc1 (stereo not shown) | 10.8%
COc1cccc(N2C(=O)CC(N3CCN(c4ccc([N+](=O)[O-])cc4)CC3)C2=O)c1 (stereo not shown) | -52.1%
CCc1c(C)sc(NC(=O)c2cc(-c3cc(OC)ccc3OC)on2)c1C#N | 3.3%
Cc1cc(S(=O)(=O)Nc2ccc3c(c2)COC3=O)ccc1F | 7.2%
COc1cc2cc(CN(CCN3CCCC3)C(=O)Nc3ccc(F)cc3)c(=O)[nH]c2cc1OC | -7.92%
O=C(NC(=S)N1CCCCC1c1cccnc1)c1ccccc1 (stereo not shown) | 4.5%
CCCc1nnc(SCC(=O)N2CCOCC2)n1CC1CCCO1 (stereo not shown) | 23.6%
COCc1cc(=O)[nH]c(Nc2nc(C)c3cc(OC)ccc3n2)n1 | 7.05%
CCc1ccc(NC(=O)C(=O)N/N=C(\C)CC(=O)Nc2ccccn2)cc1 | -8.33%
CCCN(CC(=O)Nc1ccccc1C)C(=O)COc1c(C)cccc1C | -4.72%
